Data on 40 compounds can be found in PubChem BioAssay (Tox21).

Records with an inconclusive call do not appear. Where a call stands in place of a potency, no number is given. Where a structure was tested more than once in an assay, its records may differ in their call. Active and inactive are the calls of the source. Calls follow the shape of the full dose curve.
Potency is read from the fitted curve at half-maximal effect.

This assay can be described thus: qHTS assay to identify small molecule agonists of the endoplasmic reticulum stress response signaling pathway - cell viability counter screen (AID 1159517). Also: nearly all actives have a fitted effect of over 50% in size. As to conditions: ESRE-bla HeLa viability, CellTiter-Glo luminescence, 5 h; series mostly up to 61 µM; activity change, negative = cytotoxicity: at the top concentration. The text has this:
U.S. Tox21 Program National Center for Advancing Translational Sciences [NCATS] NIH Chemical Genomics Center [NCGC] U.S. Environmental Protection Agency [EPA] National Institutes of Environmental Health Sciences [NIEHS] National Toxicology Program [NTP] U.S. Food and Drug Administration [FDA] Tox21 Assay Overview: Endoplasmic Reticulum (ER) plays an important role in cellular signaling, protein folding/maturation, stress response, lipid biosynthesis, calcium storage and release etc. Under stress conditions, proteins in ER misfold or unfold, and leading to the expression of ER stress responsive genes. ER stress has been associated with a variety of pathophysiological conditions such as cancer, inflammation, neurodegenerative diseases, diabetes, ischemic heart disease etc. To identify the compounds that induce ER stress response, an ER stress reporter cell line, CellSensor ESRE-bla HeLa (Life Technologies, Carlsbad, CA) containing a beta-lactamase reporter gene under control of the Endoplasmic reticulum Stress Response Element (ESRE) was used to screen Tox21 10K compound library. The cytotoxicity of the Tox21 compound library against the ESRE-bla HeLa cell line was tested in parallel by measuring cell viability using the CellTiter-Glo assay in the same wells.
Tox21 Assay Protocol Summary: ESRE-bla HeLa cells were dispensed at 1,500 cells/6 uL of assay medium per well into black wall/clear-bottom 1536-well plates using a Multidrop Combi (ThermoFisher Scientific, Waltham, MA) dispenser. After the assay plates were incubated at 37 C and 5% CO2 for an overnight, 23 nL of compounds dissolved in DMSO, positive controls or DMSO only was transferred to the assay plate by a Pintool station (Kalypsys, San Diego, CA). The assay plates were incubated at 37 C and 5% CO2 for 5 hr. One uL of LiveBLAzer B/G FRET substrate (Life Technologies) was added using a FRD (Flying Reagent Dispenser, Aurora Discovery, San Diego, CA) and the plates were incubated at room temperature for 2 hr. Fluorescence intensity (405 nm excitation, 460 nm and 530 nm emissions) was measured using an Envision plate reader (PerkinElmer, Shelton, CT). For cytotoxicity, 4 ul/well of CellTiter-Glo reagent was added into the assay plates using an FRD. After 30 min incubation at room temperature, the luminescence intensity was measured using a ViewLux plate reader (PerkinElmer).
Regarding `CC(C)OB(OC(C)C)OC(C)C`, the Potency entry was “inactive”.

Turning to `Cc1ccc(C(=O)c2cc(O)c(O)c([N+](=O)[O-])c2)cc1`, the “activity change, negative = cytotoxicity” value was 9.7% (inactive). Same read-out and setting: to `O=C1OC2(c3cc(Br)c(O)c(Br)c3Oc3c2cc(Br)c(O)c3Br)c2c(Cl)c(Cl)c(Cl)c(Cl)c21` belongs -7.74% (inactive).

Regarding `COC(=O)C1=C(C)NC(C)=C(C(=O)OCCN(C)Cc2ccccc2)C1c1cccc([N+](=O)[O-])c1` (stereo not given), the Potency entry was “inactive”. On to `COc1ccc(C(=O)CC(=O)c2ccc(C(C)(C)C)cc2)cc1`, for which the “activity change, negative = cytotoxicity” value was -7.87% (inactive). On to `CN(C)c1nc(N(C)C)nc(N(C)C)n1`, for which the Potency result is “inactive”. Take `O=[N+]([O-])c1ccc2c(c1)Cc1ccccc1-2`: the “activity change, negative = cytotoxicity” value was 0.343% (inactive). Turning to `CC(=O)O[C@]1(C(C)=O)CC[C@H]2[C@@H]3C=C(Cl)C4=CC(=O)[C@@H]5C[C@@H]5[C@]4(C)[C@H]3CC[C@@]21C`, the Potency result is “inactive”. Turning to `O=C=Nc1ccc(Cc2ccc(N=C=O)cc2)cc1`, the Potency result is “inactive”. With `O=C(c1ccccc1)c1ccccc1O`, the Potency result is “inactive”. The same measure, in the same setting: to `Cc1cc2nc3c(=O)[nH]c(=O)nc-3n(C[C@H](O)[C@H](O)[C@H](O)CO)c2cc1C` belongs “inactive”; to `CCCCC(CC)COCC1CO1` (stereo not given), “inactive”.

`C#C[C@]1(O)CC[C@H]2[C@@H]3CCC4=Cc5oncc5C[C@]4(C)[C@H]3CC[C@@]21C`: the “activity change, negative = cytotoxicity” value is -6.79% (inactive).

In the case of `Nc1ccc(Cl)cc1Cl`, the “activity change, negative = cytotoxicity” value is -19.7% (inactive). On to `Oc1ccc(O)cc1`, for which the Potency entry is “inactive”. Turning to `Nc1ccc(Nc2ccccc2)cc1`, the Potency entry is “inactive”.

With `CC1=CC2C3CC(C=C3C)C2C1` (stereo not given), the “activity change, negative = cytotoxicity” value was 10.5% (inactive).

On to `Cc1c(OCC(F)(F)F)ccnc1CS(=O)c1nc2ccccc2[nH]1` (stereo not given), for which the Potency entry was “inactive”. Consider `Cc1ccc2c(n1)Oc1ccc(C(C)C(=O)OCC(=O)N(C)C)cc1C2` (stereo not given), for which the Potency result is “inactive”. On to `CN(C)C(=N)N=C(N)N`, for which the Potency result was “inactive”. For the compound `CCOC(=O)C(C#N)=C(c1ccccc1)c1ccccc1`, the Potency entry was “inactive”. In the case of `CC(C)CC(C)(O)C#CC(C)(O)CC(C)C` (stereo not given), the Potency entry is “inactive”.

As to `Cc1cccc(C(=O)O)c1`, the Potency entry was “inactive”.

In the case of `O=C(c1ccc(OCCN2CCCCC2)cc1)c1c(-c2ccc(O)cc2)sc2cc(O)ccc12`, the Potency result was “inactive”. With `CC(=O)Oc1ccccc1C(=O)Nc1ncc([N+](=O)[O-])s1`, the Potency is 889 nM (active) and inactive. The same measure, in the same setting: to `CCC(C)OC(=O)c1ccc(O)cc1` (stereo not given) belongs “inactive”; to `Cc1c(C(N)=O)cc([N+](=O)[O-])cc1[N+](=O)[O-]`, “inactive”; to `CCCCNS(=O)(=O)c1ccccc1`, “inactive”.

For `NNc1ccc(C(=O)O)cc1`, the Potency entry was “inactive”. `c1cc(N(CC2CO2)CC2CO2)ccc1OCC1CO1` (stereo not given): the Potency result was “inactive”. For the compound `c1ccc2c(c1)c1cccc3ccc4cccc2c4c31`, the Potency entry is “inactive”.

With `O=C(c1ccccc1)c1ccc(O)cc1O`, the Potency result was “inactive”. With `O=S(=O)(O)c1ccc(O)cc1`, the Potency entry is “inactive”. In the case of `C#C[C@]1(O)CC[C@H]2[C@@H]3CCc4cc(OC)ccc4[C@H]3CC[C@@]21C`, the Potency result is “inactive”. The same measure, in the same setting: with `O=CCCCC=O` the figure was 54.9 µM (active); with `O=C(O)c1ccccc1Nc1cccc(C(F)(F)F)c1`, “inactive”; with `C=CC(C)(CCC=C(C)C)OC(C)=O` (stereo not given), “inactive”. As for `COc1ccccc1/C=C/C=O`, the Potency entry is “inactive”. For `CCC(C)c1ccccc1O` (stereo not given), the Potency entry is “inactive”. Turning to `C[C@]12CCC(=O)C=C1CC[C@@H]1[C@@H]2C(=O)C[C@@]2(C)[C@H]1CC[C@]2(O)C(=O)CO`, the Potency entry was “inactive”.
